From PubChem BioAssay
GLS inhibitor = blocks human kidney-isoform glutaminase activity; O94925; GLS enzymatic activity, qHTS titration; Potency, µM (doses to about 45.5 µM), usual class: inhibitors; 0.21% of 410,000 active; AID 624170
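Assay buffer: 45 mM KH2PO4 pH 8.2, 0.02% Tween-20. hKGA acts on L-glutamine (1 mM solution added); product glutamate is reported by an oxidase/peroxidase Amplex Red coupling, with fluorescence taken at baseline and 30 min.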
PTHR1 ag = PTHR1 (human) receptor agonism; Q03431; HEK293 GP2 PTHR1 cells, GloSensor cAMP luminescence, 1 h; Potency, µM (titrated, usually from 115 µM), actives largely listed as activators; 0.075% of 410,000 active; AID 743266; further: nearly all actives have a fitted effect of over 55% in size
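HEK-293-derived GP2 cells expressing PTHR1 and a GloSensor cAMP reporter, 3,000/well, plated overnight, given luciferin plus IBMX (each 0.5 mM as added) for 1 h at 37 °C, then compound for 1 h at 37 °C. Luminescence was read after 15 min at room temperature.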
Glioma ERSR ind = ER stress response induction in glioma | Potency, µM, actives largely listed as activators | U87-MG GRP78 promoter luciferase reporter, 16 h | 0.02% of 420,000 active | AID 602332; further: series mostly up to about 76 µM; nearly all actives have a fitted effect of over 35% in size
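Stably transfected U87-MG glioma cells carrying a GRP78-based luciferase sensor; 16 h compound incubation. Luminescence end-point read 10 min after Bright-Glo addition at room temperature.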
ALOX12 inh = blocks human arachidonate 12S-lipoxygenase; 1.1% of 580,000 active; purified 12hLO, xylenol orange hydroperoxide absorbance; Potency, µM (series often up to 108 µM), usual class: inhibitors; AID 1671190; P18054
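Hydroperoxide product was detected by ferrous iron/xylenol orange as the 573 to 405 nm absorbance ratio. Arachidonic acid at 40 uM (final) was turned over for 30 min at room temperature by 150 nM human 12hLO, pH 7.0 Hepes buffer, after 15 min compound preincubation.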
GLP-1R agonist = GLP-1 receptor (human) agonism. P43220. HEK293 GLP-1R CRE-luciferase, luminescence, 4-6 h; cells express a hypersensitive GLP-1R form. Potency, µM (top dose mostly 45.6 µM), actives largely listed as activators. 0.007% of 380,000 active. AID 624172
Target sequence (P43220 whole entry, looked up): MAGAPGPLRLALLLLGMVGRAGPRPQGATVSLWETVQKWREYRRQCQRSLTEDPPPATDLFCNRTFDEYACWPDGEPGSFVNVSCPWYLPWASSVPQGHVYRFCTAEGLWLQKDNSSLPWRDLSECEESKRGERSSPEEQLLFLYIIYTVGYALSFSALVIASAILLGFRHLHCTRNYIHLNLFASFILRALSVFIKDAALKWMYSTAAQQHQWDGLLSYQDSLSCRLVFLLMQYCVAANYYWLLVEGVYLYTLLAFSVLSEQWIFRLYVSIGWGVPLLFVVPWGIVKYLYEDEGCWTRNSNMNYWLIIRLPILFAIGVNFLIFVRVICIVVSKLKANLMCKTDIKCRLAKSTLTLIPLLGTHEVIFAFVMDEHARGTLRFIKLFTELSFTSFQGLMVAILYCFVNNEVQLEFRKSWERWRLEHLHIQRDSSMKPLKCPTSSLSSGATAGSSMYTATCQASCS
GLP1R inv ag = GLP-1 receptor (human) inverse agonism. HEK293 GLP-1R CRE-luciferase, luminescence, 24 h; GLP-1R form is constitutively active. Potency, µM (titrated, usually from 38.3 µM), most hits filed as inhibitors. AID 624417. 1.6% of 410,000 active. P43220; further: nearly all actives have a fitted effect of over 55% in size
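Luminescence readout: a drop in cAMP-driven luciferase signal flags inverse agonism at a constitutively active GLP-1R stably expressed in HEK293. Compound exposure lasted 24 hr at 37 deg C, 5% CO2.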
Of the large screens only hits and unclear results are named; the others gave an inactive call. An excerpt weighted towards active compounds, which were near 2.3% of everything screened. The call rests on the fitted dose curve; in most records, active means well fitted curve in the direction sought with a large enough effect; inconclusive means small, poorly fitted or top-dose-only effect, or another doubt; inactive means no such curve, though single readings can be large; an effect the other way counts as inactive or inconclusive.

Cc1cccc(/C=c2\s/c(=C\C(=O)C(C)(C)C)[nH]c2=O)c1	GLP1R inv ag 8.9µM
COc1cccc(C(=O)c2sc(NC(C)C)nc2N)c1	GLP1R inv ag 3.55µM
COc1ccc(NC(=S)NNc2ccc([N+](=O)[O-])cc2S(=O)(=O)Nc2ccc(C)cc2C)cc1	GLS inhibitor inconclusive, ALOX12 inh 22µM, GLP1R inv ag inconclusive
CCc1ccc(/C=C2\SC(=S)N(CCCC(=O)N(CCO)c3ccccc3)C2=O)cc1	GLP1R inv ag 10µM
CCN(CC)S(=O)(=O)c1cccc(NCc2ccccc2C#N)c1	none (no result: GLS inhibitor, PTHR1 ag, Glioma ERSR ind, GLP-1R agonist, GLP1R inv ag)
N#C/C(=C/c1cccc(O)c1)c1nc2ccccc2o1	none (no result: GLS inhibitor, PTHR1 ag, Glioma ERSR ind, GLP-1R agonist, GLP1R inv ag)
O=C(Cn1cnc(NC(=O)c2ccccc2)n1)NCc1ccccc1	none (no result: GLS inhibitor, PTHR1 ag, Glioma ERSR ind, GLP-1R agonist, GLP1R inv ag)
COc1ccc(Nc2nnc(-c3ccc(OCC(=O)N4CCCCC4)cc3)c3ccccc23)cc1	none (no result: GLS inhibitor, PTHR1 ag, Glioma ERSR ind, GLP-1R agonist, GLP1R inv ag)
COc1ccc(C(=O)Oc2c(Sc3ccc(C)cc3)c(C)nn2C(C)(C)C)c(OC)c1	ALOX12 inh inconclusive, GLP1R inv ag inconclusive (no result: GLP-1R agonist)
CC1CCN(C(=S)c2cn(Cc3ccc(F)cc3)c3ccccc23)CC1	ALOX12 inh inconclusive, GLP1R inv ag 7.1µM
O=C(Nc1ccccc1Oc1ccccc1)c1cc([N+](=O)[O-])ccc1Cl	ALOX12 inh inconclusive, GLP1R inv ag 4.5µM
CCc1c(-c2ccc(Br)cc2)ncn1Cc1cccc(-c2ccccc2)c1	ALOX12 inh inconclusive, GLP1R inv ag inconclusive (no result: GLS inhibitor, Glioma ERSR ind, GLP-1R agonist)
Cc1ccc(C)c(NS(=O)(=O)c2ccc(NC(=O)CSc3ccc(Cl)cc3)cc2)c1	GLP1R inv ag inconclusive
COC(=O)C1Sc2[nH]c(=O)sc2C2c3ccccc3OC(=O)C12 (stereo unspecified)	none (no result: GLS inhibitor)
Cc1cccc(NC(=O)CN2CCN(Cc3csc(-c4ccccc4)n3)CC2)c1C	none (no result: GLS inhibitor, PTHR1 ag, Glioma ERSR ind, GLP-1R agonist, GLP1R inv ag)
CN(C)CCCNc1ncnc2scc(-c3ccccc3)c12	GLP1R inv ag 11µM
O=C(CSCc1ccc(F)cc1)N1CCc2c([nH]c3ccccc23)C1c1ccc(F)cc1 (stereo unspecified)	GLP1R inv ag 4.5µM (no result: GLP-1R agonist)
CC1=NOC(=O)/C1=C/c1ccc(O)c(Cl)c1	ALOX12 inh inconclusive
CCOc1ccc(Cl)cc1/C=C1/C(=O)ON=C1C	ALOX12 inh inconclusive
COc1ccc(/C=C2\SC(=S)N(CCCC(=O)N3CCOCC3)C2=O)cc1	ALOX12 inh 45µM, GLP1R inv ag inconclusive
N#CCSC1=Nc2ccccc2CS1	none (no result: GLS inhibitor, PTHR1 ag, Glioma ERSR ind, GLP-1R agonist, GLP1R inv ag)
CCCOc1ccc(/C=C2/C(=O)ON=C2C)cc1Cl	ALOX12 inh 5.62µM
COc1cc(NS(=O)(=O)c2ccc(NC(=S)NC(=O)c3cccs3)cc2)nc(OC)n1	ALOX12 inh 32µM
COC1CCCN(Cc2cn(C)nc2-c2ccc(Oc3ccccc3)cc2)C1 (stereo unspecified)	GLP1R inv ag inconclusive
Cc1ccc(CN2CCc3nc(C(C)C)nc(-c4ccc(O)cc4)c3CC2)cc1	ALOX12 inh 45µM (no result: GLS inhibitor, PTHR1 ag, Glioma ERSR ind, GLP-1R agonist, GLP1R inv ag)
O=C(CCC1CCCC1)NCCNC(=O)CCC1CCCC1	none (no result: GLS inhibitor, PTHR1 ag, Glioma ERSR ind, GLP-1R agonist, GLP1R inv ag)
CCc1ccc2oc(=O)cc(CN3CCC4(CC3)OCCO4)c2c1	none (no result: GLS inhibitor, PTHR1 ag, Glioma ERSR ind, GLP-1R agonist, GLP1R inv ag)
O=C1CCC(/C=C/c2ccccc2)=NN1Cc1ccccc1Cl	GLP1R inv ag 10µM
CC(C)CCNC(=O)NC(=O)CCl	ALOX12 inh 28µM (no result: GLS inhibitor, PTHR1 ag, Glioma ERSR ind, GLP-1R agonist, GLP1R inv ag)
CC1CCN(c2nc(-c3ccncc3)nc3ccccc23)CC1	PTHR1 ag inconclusive, ALOX12 inh inconclusive, GLP1R inv ag 6.3µM
c1ccc(OCCCN2CCC(c3nc4ccccc4s3)CC2)cc1	ALOX12 inh 0.71µM (no result: GLS inhibitor, PTHR1 ag, Glioma ERSR ind, GLP-1R agonist, GLP1R inv ag)
Cc1ccc(CNC(=O)c2cccc(C3CCCN(C(=O)Nc4ccccc4)C3)c2)o1 (stereo unspecified)	none (no result: GLS inhibitor, PTHR1 ag, Glioma ERSR ind, GLP-1R agonist, GLP1R inv ag)
CC1=C(C(=O)OC(C)(C)C)C(c2cccc3ccccc23)NC(=S)N1 (stereo unspecified)	none (no result: GLS inhibitor, PTHR1 ag, Glioma ERSR ind, GLP-1R agonist, GLP1R inv ag)
CC(C)NCCCCOc1cccc(Br)c1	ALOX12 inh inconclusive, GLP1R inv ag 7.9µM
O=C(O)Cn1ccc2cc(OCc3cccc(-c4ccc(F)c(Cl)c4)c3)cnc21	ALOX12 inh 50µM (no result: GLS inhibitor, PTHR1 ag, Glioma ERSR ind, GLP-1R agonist, GLP1R inv ag)
C/C(=N\NC(=S)NC1CCCCC1)c1c(F)cccc1F	ALOX12 inh inconclusive, GLP1R inv ag 4µM
Cc1ccc(COc2ccsc2-c2n[nH]c(=S)n2C)cc1	ALOX12 inh 14µM (no result: GLS inhibitor)
CCOC(=O)C1C(=O)C=C(/C=C/c2ccco2)CC1c1ccccc1 (stereo unspecified)	ALOX12 inh 6.3µM (no result: GLS inhibitor, PTHR1 ag, Glioma ERSR ind, GLP-1R agonist, GLP1R inv ag)
CCSc1oc(-c2ccc(C)cc2)nc1S(=O)(=O)c1ccccc1	ALOX12 inh 32µM (no result: GLS inhibitor, PTHR1 ag, Glioma ERSR ind, GLP-1R agonist, GLP1R inv ag)
Cc1cccc[n+]1Cc1ccccc1	ALOX12 inh 16µM (no result: GLS inhibitor, PTHR1 ag, Glioma ERSR ind, GLP-1R agonist, GLP1R inv ag)
O=C(c1ccccc1[N+](=O)[O-])N(CCc1ccccc1)Cc1ccccc1	GLP1R inv ag inconclusive
Clc1cccc(-n2cc(-c3ccccc3)c3c(N4CCCCC4)ncnc32)c1	ALOX12 inh inconclusive (no result: GLP-1R agonist)
CS(=O)(=O)NC1CCN(C(=O)c2cc(Br)ccc2F)CC1	none (no result: GLS inhibitor, PTHR1 ag, Glioma ERSR ind, GLP-1R agonist, GLP1R inv ag)
CC(C)CC(CNC(=O)Cc1n[nH]c(=O)c2ccccc12)N1CCOCC1 (stereo unspecified)	none (no result: GLS inhibitor, PTHR1 ag, Glioma ERSR ind, GLP-1R agonist, GLP1R inv ag)
Cc1cc2nc(C)n(CCCNC(=O)Nc3ccc(F)cc3)c2cc1C	GLP1R inv ag 10µM
Cc1cc(C)c2oc(-c3cccc(NC(=O)CC(C)C)c3)nc2c1	none (no result: GLS inhibitor, PTHR1 ag, Glioma ERSR ind, GLP-1R agonist, GLP1R inv ag)
CC(=O)N1/C(=C/c2ccc(N(C)C)cc2)C(=O)c2ccccc21	Glioma ERSR ind inconclusive, GLP1R inv ag 10µM
COC(=O)CCC(=O)OC1(C)C(=O)C2=CN(c3ccccc3)C(c3ccc(OC)cc3)=CC2=C(Br)C1=O (stereo unspecified)	ALOX12 inh 40µM
S=C(NNc1cccc(Cl)c1)NC1CCCCC1	GLS inhibitor inconclusive, ALOX12 inh inconclusive, GLP1R inv ag 10µM
